In PubChem BioAssay (Tox21):
Values without a mark were called inactive. Results filed as inconclusive are left out. Where a call stands in place of a potency, no number is given. The source made the active and inactive calls. The call rests on the fitted dose curve.

What was measured:
[1] = target: Acetylcholinesterase (Homo sapiens) (UniProt P22303); test: Acetylcholinesterase (AChE) small molecule antagonists: colormetric cell-based qHTS assay (AID 1347395); further: nearly all actives have a fitted effect of over 30% in size
Summary of the method: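 SH-SY5Y cells, plated overnight at 37 C, were exposed to compounds for 30 min at 37 C and 5% CO2. Acetylthiocholine plus DTNB was then added, and thiocholine from endogenous AChE was quantified colorimetrically after 90 min at 37 C.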

[2] = target: Acetylcholinesterase (Homo sapiens) (UniProt P22303); test: Acetylcholinesterase (AChE) small molecule antagonists: enzyme-based qHTS assay (AID 1347397); settings: Potency: AChE enzyme activity inhibition; outcome: AChE enzyme activity inhibition; further: nearly all actives have a fitted effect of over 55% in size
Summary of the method: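 Colorimetric DTNB read-out of thiocholine released from acetylthiocholine by recombinant human AChE (50 mU/mL as dispensed). Compounds were preincubated 30 min at RT before substrate/DTNB addition, with a 10 min RT reaction.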

[3] = target: Acetylcholinesterase (Homo sapiens) (UniProt P22303); test: Acetylcholinesterase (AChE) small molecule antagonists: fluorescence cell-based qHTS assay (AID 1347398); settings: Potency: AChE activity; outcome: AChE activity; further: nearly all actives have a fitted effect of over 50% in size
Summary of the method: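 SH-SY5Y, 2,000 cells/well, attached overnight; cmpd 30 min 37 C; acetylthiocholine/Thiolite Green cocktail 40 min RT; fluorescence Ex/Em 490/520 nm.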

[4] = target: Acetylcholinesterase (Homo sapiens) (UniProt P22303); test: Acetylcholinesterase (AChE) small molecule antagonists: enzyme-based qHTS assay with human liver microsomes (AID 1347399); settings: Potency: qHTS inhibition; outcome: qHTS inhibition; further: nearly all actives have a fitted effect of over 60% in size
Summary of the method: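 Recombinant human AChE (50 mU/mL in the enzyme mix) and human liver microsomes (0.25 mg/mL final) were preincubated with compound and NADPH (0.25 mg/mL final) for 30 min at 37 C. Acetylthiocholine/DTNB was then added; thiocholine was read colorimetrically after 10 min at room temperature.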
Potency means the concentration at half of the fitted maximal effect.

Acetylcholinesterase (Homo sapiens), sequence (P22303 whole entry, looked up): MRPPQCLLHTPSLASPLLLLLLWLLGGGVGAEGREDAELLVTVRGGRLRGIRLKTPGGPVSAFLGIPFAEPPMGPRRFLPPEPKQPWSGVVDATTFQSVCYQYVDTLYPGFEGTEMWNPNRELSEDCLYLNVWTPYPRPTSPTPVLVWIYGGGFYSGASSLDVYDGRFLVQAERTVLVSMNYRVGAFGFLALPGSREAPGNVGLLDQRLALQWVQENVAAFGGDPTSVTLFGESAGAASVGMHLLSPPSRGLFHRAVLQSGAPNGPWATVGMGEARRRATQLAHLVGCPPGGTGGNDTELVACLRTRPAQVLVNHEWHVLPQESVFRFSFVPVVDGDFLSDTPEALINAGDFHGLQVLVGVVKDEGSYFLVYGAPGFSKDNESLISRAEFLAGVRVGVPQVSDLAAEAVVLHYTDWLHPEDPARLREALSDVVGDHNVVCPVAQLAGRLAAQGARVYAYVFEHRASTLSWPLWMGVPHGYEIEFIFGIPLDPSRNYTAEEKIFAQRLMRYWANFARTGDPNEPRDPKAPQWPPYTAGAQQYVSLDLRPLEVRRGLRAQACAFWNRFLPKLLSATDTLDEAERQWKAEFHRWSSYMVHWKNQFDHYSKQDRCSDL

In the case of `[O-][n+]1ccc(Cl)cc1`, the Potency [1] is reported as “inactive”, the Potency [2] is reported as “inactive” and the Potency [3] is reported as “inactive”. For the same compound, the Potency [4] was “inactive”.
`CCN(CC)c1ccc2c(-c3ccc(S(=O)(=O)O)cc3S(=O)(=O)[O-])c3ccc(=[N+](CC)CC)cc-3oc2c1` was tested, and the Potency [1] was “inactive”, the Potency [2] was “inactive” and the Potency [3] was 41.2 µM (active). The Potency [4] was “inactive”.
For `CCCCCCCCCCCCCCCC`, the Potency [1] was “inactive”, the Potency [2] was “inactive” and the Potency [3] was “inactive”. The Potency [4] was “inactive”.
With `CCCCCCCOC(=O)c1ccccc1C(=O)OCCCCCCC` the Potency [1] was “inactive”, the Potency [2] was “inactive” and the Potency [3] was “inactive”. The Potency [4] was “inactive”.
For `O=C(N/N=C/c1ccccc1O)c1ccncc1`, the Potency [1] was “inactive”, the Potency [2] was “inactive” and the Potency [3] was “inactive”. For the same compound, the Potency [4] was “inactive”.
`Cc1cc(OI)c(C(C)C)cc1-c1cc(C(C)C)c(OI)cc1C` was tested, and the Potency [1] was “inactive”, the Potency [2] was “inactive” and the Potency [3] was “inactive”. For the same compound, the Potency [4] was “inactive”.
With `C1=CCC(c2ccccc2)CC1` (configuration not stated) the Potency [1] was “inactive”, the Potency [2] was “inactive” and the Potency [3] was “inactive”. For the same compound, the Potency [4] was “inactive”.
`Cc1cccc(C)c1NC(=O)c1cc(S(N)(=O)=O)c(Cl)cc1O` was tested, and the Potency [1] was “inactive”, the Potency [2] was “inactive” and the Potency [3] was “inactive”. For the same compound, the Potency [4] was “inactive”.
`COC(=O)CC#N` was tested, and the Potency [1] was “inactive”, the Potency [2] was “inactive” and the Potency [3] was “inactive”. The Potency [4] was “inactive”.
For `C=CC(C)(CCC=C(C)C)OC(=O)CC` (configuration not stated), the Potency [1] was “inactive”, the Potency [2] was “inactive” and the Potency [3] was “inactive”. For the same compound, the Potency [4] was “inactive”.
With `O=CC1CC1` the Potency [1] was “inactive”, the Potency [2] was “inactive” and the Potency [3] was “inactive”. The Potency [4] was “inactive”.
`Cc1c[nH]c(=S)[nH]c1=O` was tested, and the Potency [1] was “inactive”, the Potency [2] was “inactive” and the Potency [3] was “inactive”. The Potency [4] was “inactive”.
`Cc1nc(C)nc(N2C[C@@H](C)N(c3ccnc([C@@H](C)O)n3)[C@@H](C)C2)n1` was tested, and the Potency [1] was “inactive”, the Potency [2] was “inactive” and the Potency [3] was “inactive”. For the same compound, the Potency [4] was “inactive”.
For `COC(=O)C1=C(C)NC(C)=C(C(=O)O[C@@H]2CCCN(Cc3ccccc3)C2)[C@@H]1c1cccc([N+](=O)[O-])c1`, the Potency [1] was “inactive”, the Potency [2] was “inactive” and the Potency [3] was “inactive”. For the same compound, the Potency [4] was “inactive”.
In the case of `CC[C@H]1OC(=O)[C@H](C)[C@@H](O[C@H]2C[C@@](C)(OC)[C@@H](O)[C@H](C)O2)[C@H](C)[C@@H](O[C@@H]2O[C@H](C)C[C@H](N(C)C)[C@H]2O)[C@](C)(OC)C[C@@H](C)C(=O)[C@H](C)[C@@H](O)[C@]1(C)O`, the Potency [1] is reported as “inactive”, the Potency [2] is reported as “inactive” and the Potency [3] is reported as “inactive”. For the same compound, the Potency [4] was “inactive”.
With `O=C1N(c2ccccc2)c2ccccc2C1(Cc1ccncc1)Cc1ccncc1` the Potency [1] was “inactive”, the Potency [2] was “inactive” and the Potency [3] was “inactive”. The Potency [4] was “inactive”.
For `Cc1cc(S(=O)(=O)O)ccc1N=Nc1c(O)ccc2ccccc12`, the Potency [1] was “inactive”, the Potency [2] was “inactive” and the Potency [3] was “inactive”. The Potency [4] was “inactive”.
With `NCC(=O)O` the activity, negative = inhibition [1] was 0.505% [at 23.6 µM], the activity change, negative = inhibition [2] was 0.147% [at 23.6 µM] and the activity change, negative = inhibition [3] was 6.61% [at 23.8 µM]. For the same compound, the activity change, negative = inhibition [4] was 0.434% [at 23.6 µM].
For `CCNC(=O)C(C)OC(=O)Nc1ccccc1` (configuration not stated), the Potency [1] was “inactive”, the Potency [2] was “inactive” and the Potency [3] was “inactive”. The Potency [4] was “inactive”.
For `CC(C)CCOCc1ccccc1`, the Potency [1] was “inactive”, the Potency [2] was “inactive” and the Potency [3] was “inactive”. The Potency [4] was “inactive”.
For `COc1ccc(-c2ccc3cc(C(=O)O)ccc3c2)cc1C12CC3CC(CC(C3)C1)C2`, the Potency [1] was “inactive”, the Potency [2] was “inactive” and the Potency [3] was “inactive”. For the same compound, the Potency [4] was “inactive”.
With `ClC(Cl)(Br)Br` the Potency [1] was “inactive”, the Potency [2] was “inactive” and the Potency [3] was “inactive”. For the same compound, the Potency [4] was “inactive”.
With `CCCCCCCCCCCCCCCCCl` the activity, negative = inhibition [1] was 0.0979% [at 23.6 µM], the activity change, negative = inhibition [2] was 0.4% [at 23.6 µM] and the activity change, negative = inhibition [3] was -0.0126% [at 23.8 µM]. For the same compound, the activity change, negative = inhibition [4] was 2.03% [at 23.6 µM].
`NC(=O)c1ccccc1[N+](=O)[O-]` was tested, and the Potency [1] was “inactive”, the Potency [2] was “inactive” and the Potency [3] was “inactive”. The Potency [4] was “inactive”.
`N[C@H](C(=O)O)[C@@H](O)c1ccc(O)c(O)c1` was tested, and the Potency [1] was “inactive”, the Potency [2] was “inactive” and the Potency [3] was “inactive”. For the same compound, the Potency [4] was “inactive”.
With `CCCCCCCCC(CO)CCCCCC` (configuration not stated) the Potency [1] was “inactive”, the Potency [2] was “inactive” and the Potency [3] was “inactive”. The Potency [4] was “inactive”.
In the case of `C=C(C)CCCC(C)CCO` (configuration not stated), the Potency [1] is reported as “inactive”, the Potency [2] is reported as “inactive” and the Potency [3] is reported as “inactive”. For the same compound, the Potency [4] was “inactive”.
With `CCCCCCCCC1CCC(=O)O1` (configuration not stated) the Potency [1] was “inactive”, the Potency [2] was “inactive” and the Potency [3] was “inactive”. The Potency [4] was “inactive”.
In the case of `CCN(CC)CCOc1ccc2c(c1)C(=O)c1cc(OCCN(CC)CC)ccc1-2`, the Potency [1] is reported as 0.776 µM (active), the Potency [2] is reported as 1.55 µM (active) and the Potency [3] is reported as 0.55 µM (active). The Potency [4] was 5.49 µM (active).
In the case of `Cc1c(C(=O)NCCO)[n+](=O)c2ccccc2n1[O-]`, the Potency [1] is reported as “inactive”, the Potency [2] is reported as “inactive” and the Potency [3] is reported as “inactive”. The Potency [4] was “inactive”.
In the case of `Cn1cc(C(=O)[C@@H]2CCc3nc[nH]c3C2)c2ccccc21`, the Potency [1] is reported as “inactive”, the Potency [2] is reported as “inactive” and the Potency [3] is reported as “inactive”. For the same compound, the Potency [4] was “inactive”.
In the case of `O=C(O)/C=C/c1ccc(/C=C/C(=O)O)cc1`, the Potency [1] is reported as “inactive”, the Potency [2] is reported as “inactive” and the Potency [3] is reported as “inactive”. The Potency [4] was “inactive”.
For `CCCCCCCCCCCCN1CCOCC1`, the Potency [1] was “inactive”, the Potency [2] was “inactive” and the Potency [3] was “inactive”. The Potency [4] was “inactive”.
With `O=C(/N=N/C(=O)OCc1ccccc1)OCc1ccccc1` the Potency [1] was “inactive”, the Potency [2] was “inactive” and the Potency [3] was “inactive”. The Potency [4] was “inactive”.
With `Cc1cc(O)c2c(O)c3c(O)cccc3cc2c1` the Potency [1] was “inactive”, the Potency [2] was “inactive” and the Potency [3] was “inactive”. The Potency [4] was “inactive”.
With `O=C(O)c1c(Cl)cccc1Cl` the Potency [1] was “inactive”, the Potency [2] was “inactive” and the Potency [3] was “inactive”. The Potency [4] was “inactive”.
In the case of `c1ccc(CNCc2ccccc2)cc1`, the Potency [1] is reported as “inactive”, the Potency [2] is reported as “inactive” and the Potency [3] is reported as “inactive”. For the same compound, the Potency [4] was “inactive”.
For `Cc1nc(-c2ccc3c(c2)CCN(CCC2CCC(NC(=O)/C=C/c4ccc(F)cc4)CC2)CC3)no1` (configuration not stated), the Potency [1] was “inactive”, the Potency [2] was “inactive” and the Potency [3] was “inactive”. The Potency [4] was “inactive”.
